Consider 26 compounds from PubChem BioAssay.

Each structure is given as a SMILES string. A number with no mark means an inactive call. Active and inactive are the calls of the source. Unless noted, how the calls were made is not given here.

One experiment is described as follows: P. aeruginosa biofilm formation inhibitors, primary screen, PAO1 strain, BacTiter-Glo luminescence, LB-PBS (AID 1144). The note with it: 12 h, higher = more signal.
As to `C=CCOC(=O)[C@@H]1[C@H]2C(=O)O[C@H](c3ccccc3)[C@H](c3ccccc3)N2[C@H](c2ccc(OCCOC(=O)[C@H]3C[C@H]4C(=O)N[C@@H](CCCCNC(C)=O)C(=O)N4[C@H]3c3cccc(OCCO)c3)cc2)[C@@]12C(=O)Nc1ccc(I)cc12`, the z-score was -0.929.
Take `O=C1OCCC=C[C@H]2OC34C=CCN(c5ccc(Cl)cc5)C(=O)[C@H]3N(CCCCCO)C(=O)[C@@H]4C12` (stereo partly specified): the z-score is -0.622.
In the case of `COc1ccc(C(O)C2C=CC3C(=O)N(Cc4ccccc4)C(=O)C3N2n2cnnc2)c2ccccc12` (stereo unspecified), the z-score is 0.038.

The next experiment in a line: CREB reporter modulators without forskolin, primary screen, cell-based, PC12, CRE-LacZ reporter, unstimulated (AID 1145). The note with it: no forskolin, luminescence, 4.5 h, higher = more signal, called active from +8 up or from −8 down.
In the case of `COCCOC(=O)N1C(=O)[C@@]2(c3cc(C#CC4(O)CCCCCC4)ccc31)[C@H](C(N)=O)[C@H]1C(=O)O[C@H](c3ccccc3)[C@H](c3ccccc3)N1[C@@H]2c1ccccc1OCCO`, the z-score is 0.0921.
As to `C=CCN1C(=O)[C@@]2(O[C@@H](CCO)[C@H]([Si](C)(C)c3ccc(OC)cc3)[C@H]2C)c2cc(N3C(=O)c4ccccc4Oc4ccccc43)ccc21`, the z-score is 18.4 (active).
As to `C[C@]1(C(=O)NC2CC2)c2ccccc2C(=O)N(Cc2ccc(OC(F)(F)F)cc2)[C@H]1c1ccc(CO)cc1`, the z-score is 1.64.
For the compound `CC(C)(C)OC(=O)CC[C@]1(C(=O)N2CCOCC2)N=C(c2ccc(OCCCO)cc2)O[C@H]1c1ccccc1`, the z-score was -0.114.
Same read-out and setting: next, `C=C[C@@H](C)[C@H](OC(=O)Nc1ccc(SC)cc1)c1ccc(OCCO)cc1`: 0.861.
Regarding `COC(=O)[C@@]1(Cc2ccc(OC)cc2)[C@H]2c3cc(C(=O)N4CCCC4)n(CCc4cc5ccccc5[nH]4)c3C[C@H]2CN1C(=O)c1ccccc1`, the z-score was -0.189.
On to `C=CCNC(=O)[C@@H]1[C@H]2C(=O)O[C@H](c3ccccc3)[C@H](c3ccccc3)N2[C@H](c2ccc(OCCO)cc2)[C@@]12C(=O)N(C(=O)OCCOC)c1ccc(C#CC3=CCCCC3)cc12`, for which the z-score is 0.2.
For `CC(C)C(CO)N1C(=O)[C@]2(C)C3C(=O)OCCC/C=C\[C@H]3OC23C=CCN(c2ccc(Cl)cc2)C(=O)[C@@H]13` (stereo partly specified), the z-score is -0.358.
With `C=CC[C@H](OC(=O)Nc1ccc(OC)cc1)c1ccc(O)c2ccccc12`, the z-score was 0.935.
As to `COc1cc(CO)cc(I)c1O[C@H]1C=C(C(=O)NCCO)C[C@@H](N(Cc2ccc(F)cc2)C(=O)C2CCCO2)[C@@H]1O` (stereo partly specified), the z-score was 0.949.
As for `CCCC[C@@H]1C[C@H]1[C@@H](NC(=O)c1ccccc1)c1ccc(Cl)cc1`, the z-score was 0.197.
As for `CN(C)CCCNC(=O)[C@@H]1c2ccccc2C(=O)N(CC23CC4CC(CC(C4)C2)C3)[C@H]1c1ccc(CO)cc1`, the z-score is -0.322.
For the compound `CC(=O)N1Cc2ccccc2C[C@]2(N=C(c3ccc(OCCCO)cc3)O[C@@H]2c2ccccc2)C1=O`, the z-score is 1.13.
On to `C=CCOC(=O)[C@H]1[C@@H]2C(=O)O[C@@H](c3ccccc3)[C@@H](c3ccccc3)N2[C@@H](c2ccc(OCCOC(=O)[C@H]3C[C@H]4C(=O)N[C@@H](Cc5ccccc5)C(=O)N4[C@H]3c3ccc(O)cc3)cc2)[C@]12C(=O)Nc1ccc(I)cc12`, for which the z-score is 1.09.
With `COC(=O)C1(Cc2ccccc2)C=C2C(=C(C(C)C)C(=O)C2C)CN1` (stereo unspecified), the z-score was 0.59.
Take `C=CC[C@]12N=C(c3ccc(OCCCO)cc3)O[C@H]1c1ccccc1N(C)C2=O`: the z-score is 0.549.
As to `CC=CC(O)C1C=CC2C(=O)N(C)C(=O)C2N1N1CCCCC1` (stereo unspecified), the z-score is 1.79.
`CCCNC(=O)[C@@]1(c2ccc([N+](=O)[O-])cc2)CC(=O)N(C2CCCCC2)[C@@H]1c1ccc(CO)cc1I`: the z-score was -0.682.
On the same count and under the same terms, next, `O=C1C[C@@](C(=O)NCC(F)(F)F)(c2ccc([N+](=O)[O-])cc2)[C@@H](c2ccc(CO)cc2)N1C1CCCCC1`: 0.854; `CCOC(=O)C[C@H]1[C@H](OC(=O)c2ccccc2-c2ccccc2)[C@@H](NC(=O)CC(C)C)c2cc(OCCCO)ccc2N1C(=O)c1ccc2ccccc2n1`: 8.37 (active).
Turning to `COc1ccc(C(O)C2C=CC3C(=O)N(C)C(=O)C3N2N2CCCCC2)cc1` (stereo unspecified), the z-score was 0.639.
As to `CCCCC(CC)C(O)C1C=CC2C(=O)N(c3ccccc3)C(=O)C2N1Nc1ccc([N+](=O)[O-])cc1` (stereo unspecified), the z-score was 0.285.
In the case of `C=C(C(=O)CC[C@H](OC(C)=O)c1cccc(OCCO)c1)C(C)C`, the z-score was 0.798.
